In PubChem BioAssay AID2025 (NMMLSC, 2009):
Among all 330,000 compounds or so, about 980 (0.3%) were called active.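 The calls were made as follows: active = percent response vs DMSO below 50%; inconclusive = fewer than 70 events counted for the yeast strain; inactive = the rest.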 This excerpt belongs to a sample that is enriched for actives.

Assay: RPL19A-GFP expression modulators in yeast, primary screen, cell-based, S. cerevisiae, multiplex flow cytometry, MLPCN (AID 2025);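 also: median channel GFP fluorescence of the barcoded RPL19A-GFP strain; ratio of sample median GFP to plate DMSO average so 100% = DMSO; lower means less RPL19A-GFP as with rapamycin TOR inhibition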
Conditions: S. cerevisiae RPL19A-GFP strain, 3 h, at 10 µM, hits give low values

Percent response vs DMSO, inactive:
Cc1ccccc1S(=O)(=O)N1[C@@H](c2cccc(Cl)c2)C(C(=O)O)=CC[C@H]1c1ccc(Cl)cc1 99.8%, COc1cccc(NC(=O)CSc2nnc(Cc3ccc(OC)c(OC)c3)o2)c1 97.7%, CCC(c1nnnn1Cc1ccccc1)N(Cc1cc2cc(OC)ccc2[nH]c1=O)CC1CCCO1 (stereo not drawn) 94.8%, COc1cc(CNc2ncn[nH]2)ccc1OCc1ccccc1C 103%, Cc1cc(N2CCOCC2)nc2ccc(NC(=S)N3CCN(Cc4ccccc4)CC3)cc12 105%, O=C(COc1ccc2c(c1)CCC2)N1CCN(c2ccc(F)cc2)CC1 95.3%, Cc1noc(C)c1-c1ccc2ncnc(NC(C)c3ccco3)c2c1 (stereo not drawn) 99.4%, COc1ccc(C(=O)NC2CC2)cc1OC1CCN(Cc2ccc(SC)cc2)CC1 101%, C=CCOC(=O)C1=C(C)OC(N)=C(C#N)C1c1ccc(F)cc1 (stereo not drawn) 91.2%, O=C(O)c1ccc(COc2c(F)c(F)cc(F)c2F)o1 97%, COc1ccc(CN2CC(C(=O)NCCN3CCN(c4ccccc4F)CC3)CC2=O)cc1 (stereo not drawn) 99.6%, CCOC(=O)C1CCCN(C(=O)CSc2nnc3nc(C)cc(C)n23)C1 (stereo not drawn) 93.7%, COc1cc(C(=O)NCCOC(=O)c2cccc(N(C)C)c2)cc(OC)c1OC 101%, CCCCC(CC)CNC(=O)C(=O)C1C(=O)Nc2ccccc21 (stereo not drawn) 96.8%, O=C1CSC(=S)N1c1ccc(Cl)c(Cl)c1 109%, CCCOc1ccc(-c2c(C(=O)N/N=C/c3ccco3)nnn2-c2nonc2N)cc1 99.2%, Cc1cccc(NC(=O)Cn2c(=O)n(Cc3ccccc3)c(=O)c3c(C)c(C)sc32)c1 104%, Nc1c(-c2ccccc2)nnn1Cc1ccccc1 93.1%, Cc1ccc(C)c(OCC(=O)N2CCN(C(=O)c3ccco3)CC2)c1 110%

Percent response vs DMSO, active:
COCC(C)OC(=O)c1c(N)n(CCCN2CCOCC2)c2nc3ccccc3nc12 (stereo not drawn) 27% [may fluoresce violet], FC(F)(F)Oc1ccc(-c2cn3cccnc3n2)cc1 30.4% [may fluoresce violet], CC(Oc1cc2oc(=O)c3c(c2cc1Cl)CCCC3)C(=O)NCc1ccncc1 (stereo not drawn) 14.1% [may fluoresce violet], O=C(Nc1ccccc1)c1nnsc1S(=O)(=O)c1ccc(Cl)cc1 46.8%
